Active and inactive are the calls of the source.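 How the source made its calls, unless noted: active means compounds lowering colon cancer cell viability after pretreatment blocking the GSK3B kinase; inactive means the rest.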
Experiments:
[1] = Wnt pathway potentiators raising nuclear beta-catenin – imaging, WNT3A-conditioned medium, mouse C2C12, NPC library, primary screen (AID 1117326; in the data active means nuclear beta-catenin stimulation mostly above about 4.2%, no sharp cut-off; inactive means mostly below about 10%; further: reference of the scale not given here); conditions: stronger effect = higher value
[2] = stimulators of insulin release from INS-1E, primary screen, cell-based, 5 mM glucose, NPC library (AID 1117329;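 active means compound raises insulin release from rat beta cells at 5 mM glucose, no numeric limit stated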; further: reference of the scale not given here); conditions: rat INS-1E insulin secretion, at 10 µM, stronger effect = higher value
[3] = growth inhibition of GSK3B-pretreated HCT116 cells – cell-based, CellTiter-Glo, 0.2 to 20 µM (AID 1117336); conditions: HCT116 viability after GSK3B inhibitor, at 20 µM, stronger effect = higher value
[4] = inhibition of endothelial tube formation, primary screen, imaging, VEGF stimulated, CD31 staining, tube area, NPC library (AID 1117340;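 active means compound that reduces growth-factor-driven endothelial tube area in a mixed cell culture, no cutoff stated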); conditions: VEGF-stimulated ADSC/ECFC co-culture, at 10 µM, stronger effect = higher value
[5] = GLP1 release stimulators, primary, NCI-H716, NPC library (AID 1117341;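 active means compound raises GLP1 secretion from the human gut endocrine cells, with no numeric limit stated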; further: reference of the scale not given here); conditions: NCI-H716 cells, at 10 µM, stronger effect = higher value
[6] = HCT116 colon cancer cell growth inhibition, primary screen, CellTiter-Glo luminescence, NPC library (AID 1117342;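 active means compounds that lower survival of HCT116 colon cancer cells in the luminescence readout, no numeric limit stated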); conditions: at 20 µM (top of the series)
[7] = reduced SW480 viability measured with CellTiter-Glo, NPC library, primary (AID 1117343;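 active means compounds that lower viability of the colon cancer cells in the luminescence readout, with no numeric limit stated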); conditions: CellTiter-Glo luminescence; at 20 µM (top of the series)
[8] = NPC library primary testing for decreased DLD-1 cell viability via CellTiter-Glo (AID 1117346;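 active means compounds that lower survival of DLD-1 colon cancer cells in the luminescence readout, no cutoff given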); conditions: DLD-1 viability, CellTiter-Glo luminescence; at 20 µM (top of the series)

Row | SMILES | nuclear beta-catenin stimulation ([1]; at 10 µM) | nuclear beta-catenin stimulation ([1]; stimulation, at 2 µM) | insulin secretion stimulation [2] | viability decrease [3] | tube area decrease [4] | GLP1 secretion stimulation [5] | inhibition of viability [6] | viability decrease (inhibition) [7] | viability decrease (inhibition) [8]
1 | CCCCOCCOC(=O)c1cccnc1 | 1.3% (inactive) | -0.3% | 2.6% (inactive) | -29.5% (inactive) | 1.8% (inactive) | 2.3% (inactive) | -11.9% (inactive) | 18.6% (inactive) | -20.5% (inactive)
2 | O=C1CCCc2c(O)cccc21 | 1.1% (inactive) | 2.2% | 0.3% (inactive) | 1% (inactive) | 19.3% (inactive) | 2.2% (inactive) | 11.4% (inactive) | 12.5% (inactive) | -7.2% (inactive)
3 | CCOC(=O)C1=C(O)c2ccccc2S(=O)(=O)N1C | -1.5% (inactive) | -0.7% | 0.9% (inactive) | -6% (inactive) | -19.5% (inactive) | -4% (inactive) | 10.3% (inactive) | 12% (inactive) | 4.2% (inactive)
4 | CCC(Cc1c(I)cc(I)c(O)c1I)C(=O)O (stereo not drawn) | 0.6% (inactive) | 0.3% | -0.2% (inactive) | 7.1% (inactive) | -23.3% (inactive) | -3.4% (inactive) | -22.9% (inactive) | 11.5% (inactive) | 1.1% (inactive)
5 | CCCc1c2oc(C(=O)O)cc(=O)c2cc2c(=O)cc(C(=O)O)n(CC)c12 | -1.6% (inactive) | -1% | 2.6% (inactive) | 7.4% (inactive) | -19.4% (inactive) | -2.3% (inactive) | 18.2% (inactive) | 34.6% (inactive) | 15.2% (inactive)
6 | Cc1cccc(N(C)C(=S)Oc2ccc3c(c2)C2CCC3C2)c1 (stereo not drawn) | 0.3% (inactive) | 0.6% | 1% (inactive) | -64.8% (inactive) | 15.8% (inactive) | -4.7% (inactive) | 50.2% (active) | 80% (active) | 56.8% (active)
7 | O=C1c2ccccc2CCc2ccccc21 | 0.9% (inactive) | -0.9% | 2.7% (inactive) | 7% (inactive) | -5.3% (inactive) | -1.2% (inactive) | 4.6% (inactive) | -8.4% (inactive) | 9.1% (inactive)
8 | C[N+]1(CC2COC(c3ccccc3)(C3CCCCC3)O2)CCCCC1 (stereo not drawn) | -2.3% (inactive) | -1.4% | 5% (inactive) | -13.4% (inactive) | 10.1% (inactive) | -2.3% (inactive) | 28.7% (inactive) | 7.6% (inactive) | 3.2% (inactive)
9 | CC(C)=CCC/C(C)=C/CC/C(C)=C/CCC(=O)OC/C=C(\C)CCC=C(C)C | 0.5% (inactive) | 0.6% | 5.2% (inactive) | -4.2% (inactive) | -4.6% (inactive) | 3.3% (inactive) | 1.5% (inactive) | -3.7% (inactive) | 2% (inactive)
10 | CCCCC(=O)O[C@H]1CC[C@H]2[C@@H]3CCc4cc(O)ccc4[C@@H]3CC[C@]12C | -0.4% (inactive) | -0.3% | 1.2% (inactive) | 99.1% (active) | 108% (active) | -4.2% (inactive) | 91.3% (active) | 103% (active) | 74.4% (active)
11 | COc1ccc(C(C#N)C(C)C)cc1OC (stereo not drawn) | -1.8% (inactive) | 0.3% | 2.2% (inactive) | -24.5% (inactive) | 9.3% (inactive) | -3.4% (inactive) | 13.4% (inactive) | -4.7% (active) | -19.9% (inactive)
12 | CN1CC(O)c2cc(N=NC(N)=O)c(O)cc21 (stereo not drawn) | 1.3% (inactive) | 1.3% | -1.7% (inactive) | 2% (inactive) | -33% (inactive) | 2.9% (inactive) | -4.6% (inactive) | 4.9% (inactive) | 2.4% (inactive)
13 | Cc1onc(-c2ccccc2)c1C(=O)Cl | 0% (inactive) | -1.4% | 2.75% (inactive) | 0.5% (inactive) | -12.1% (inactive) | 1.7% (inactive) | 1.8% (inactive) | -5.7% (inactive) | -12.5% (inactive)
14 | CCCCCCn1c(=O)c2c(ncn2C)n(C)c1=O | -0.5% (inactive) | -2% | 1.5% (inactive) | 1.6% (inactive) | 10.5% (inactive) | 1.6% (inactive) | 6.2% (inactive) | 15% (inactive) | -3.4% (inactive)
15 | c1ccc(CNCCNCc2ccccc2)cc1 | 4% (inactive) | 4.4% | 3.4% (inactive) | -31.8% (inactive) | -24% (inactive) | 2.1% (inactive) | -6.83% (inactive) | 20% (inactive) | -22.2% (inactive)
16 | O=C(O)[C@@H]1C(=CCO)O[C@@H]2CC(=O)N12 | 1.3% (inactive) | 0.6% | 2.2% (inactive) | 16.4% (inactive) | 0.5% (inactive) | -1.2% (inactive) | 18.5% (inactive) | 26% (inactive) | -7.7% (inactive)

Row | SMILES | nuclear beta-catenin stimulation ([1]; at 10 µM) | nuclear beta-catenin stimulation ([1]; stimulation, at 2 µM) | insulin secretion stimulation [2] | viability decrease [3] | tube area decrease [4] | GLP1 secretion stimulation [5] | inhibition of viability [6] | viability decrease (inhibition) [7] | viability decrease (inhibition) [8]
17 | CC(=O)/C=C/C=C1/C2CCC(C2)C1(C)C (stereo not drawn) | 1.2% (inactive) | 3.3% | 0.6% (inactive) | -80% (inactive) | -0.7% (inactive) | 0.1% (inactive) | -1.1% (inactive) | 27% (inactive) | -15.2% (inactive)
18 | CCCC(CCC)C(N)=O | -0.9% (inactive) | -1% | 2% (inactive) | 1.8% (inactive) | -17.7% (inactive) | 16.4% (inactive) | 16.3% (inactive) | 25.7% (inactive) | 22.3% (inactive)
19 | O=C(O)c1ccccc1S | 4.7% (inactive) | -1.3% | -0.1% (inactive) | 1% (inactive) | 13.4% (inactive) | -1.4% (inactive) | 2.1% (inactive) | 31.6% (inactive) | -3.4% (inactive)
20 | CN[C@@H]1[C@H](O)[C@H](O[C@@H]2[C@H](O)[C@@H](O[C@H]3O[C@H]([C@@H](C)NC)CC[C@H]3N)[C@@H](N)C[C@H]2N)OC[C@]1(C)O | -0.1% (inactive) | -0.4% | 1.1% (inactive) | 7.9% (inactive) | 0.9% (inactive) | 2.8% (inactive) | 6.73% (inactive) | 29.9% (inactive) | -5.6% (inactive)
21 | COCCc1ccc(OCC2CO2)cc1 (stereo not drawn) | 0.9% (inactive) | 0.3% | 0.8% (inactive) | -8% (inactive) | -12.7% (inactive) | 0.8% (inactive) | -0.6% (inactive) | 14.3% (inactive) | 3.3% (inactive)
22 | CCN(CC)CC(=O)Nc1c(C)cccc1C(=O)OC | 0% (inactive) | 0.3% | 0.7% (inactive) | -3% (inactive) | 27.1% (inactive) | 4.8% (inactive) | -7.9% (inactive) | -13.2% (inactive) | -17.2% (inactive)
23 | O=C(Nc1ccc(Oc2ccc(Cl)cc2)c(Cl)c1)c1cc(I)cc(I)c1O | 6.2% (inactive) | 1.3% | 0.2% (inactive) | 122% (active) | 109% (active) | 29.8% (active) | 128% (active) | 161% (active) | 102% (active)
24 | COc1cc2c(cc1OC)CN(C(=O)[C@H](C)N[C@@H](CCc1ccccc1)C(=O)O)[C@H](C(=O)O)C2 | -0.2% (inactive) | -2.5% | 0.4% (inactive) | -9.2% (inactive) | 14.8% (inactive) | -1.8% (inactive) | 7.6% (inactive) | -3.9% (inactive) | -16.7% (inactive)
25 | CC(C)(C)c1cc(C=O)cc(C(C)(C)C)c1O | 2% (inactive) | 4.1% | 1.1% (inactive) | 19.1% (inactive) | 10.5% (inactive) | 0.6% (inactive) | 4.5% (inactive) | -22.1% (inactive) | -10% (inactive)
26 | CCOC(=O)C(C#N)=C(c1ccccc1)c1ccccc1 | 0.9% (inactive) | 1.8% | 6.6% (inactive) | -0.55% (inactive) | 2.6% (inactive) | -0.1% (inactive) | 26.4% (inactive) | 18.9% (inactive) | 15.2% (inactive)
27 | Cc1c(C)c2c(c(C)c1OC(=O)c1cccnc1)CC[C@@](C)(CCC[C@H](C)CCC[C@H](C)CCCC(C)C)O2 | -0.1% (inactive) | -0.2% | -0.2% (inactive) | 13.1% (inactive) | -9.8% (inactive) | 5.5% (inactive) | -2.9% (inactive) | -20.2% (inactive) | -13.8% (inactive)
28 | COc1ccccc1OCC1CNC(=O)O1 (stereo not drawn) | -2% (inactive) | 0.2% | 0.9% (inactive) | -16.8% (inactive) | -6.7% (inactive) | -1.6% (inactive) | 4.4% (inactive) | 15.3% (inactive) | -2.8% (inactive)
29 | Cc1oc(=O)oc1COC(=O)[C@@H]1N2C(=O)[C@@H](NC(=O)[C@H](N)c3ccccc3)[C@H]2SC1(C)C | 0.5% (inactive) | 1.3% | -1% (inactive) | -11.1% (inactive) | -10.3% (inactive) | -1.9% (inactive) | -15.2% (inactive) | 25.1% (inactive) | -14.8% (inactive)
30 | COC(=O)c1ccc(NC(C)=O)cc1OC | -0.5% (inactive) | -1.4% | -1.4% (inactive) | 13.4% (inactive) | -3.1% (inactive) | -1.8% (inactive) | 1.7% (inactive) | -18.6% (inactive) | -4.9% (inactive)
31 | Nc1ccc(C(=O)OCC(O)CO)cc1 (stereo not drawn) | 3.1% (inactive) | 3.7% | 0.6% (inactive) | 0.9% (inactive) | -15.4% (inactive) | -0.9% (inactive) | 6.7% (inactive) | -16.3% (inactive) | -3.4% (inactive)
32 | CCCCS(=O)(=O)N[C@@H](Cc1ccc(OCCCCC2CCNCC2)cc1)C(=O)O | 1.1% (inactive) | -1.6% | 0.7% (inactive) | 96.5% (active) | -5.9% (inactive) | 5.3% (inactive) | 72.5% (active) | 64.5% (active) | 50.1% (active)
